Test results: PubChem BioAssay (EPA / NIEHS)
Where “and” joins values, the source holds several entries; their conditions need not be identical. Equal values may be shown once. The source holds several records for some structures; these can differ, active in one and inactive in another. Calls of active or inactive are those of the source. The calls were made as follows: active = hit-call score of the fitted dose curve at least 0.9, where 1 is the maximum; inactive = score below 0.9.

How the values were obtained:
[1] = read-out: Intercellular Adhesion Molecule 1 (ICAM1), ICAM1 (gene 3383); assay: BSK_hDFCGF_ICAM1: BioMAP Diversity Plus: hDFCGF Assay for Intercellular Adhesion Molecule 1 (ICAM1) Biomarker Activity (AID 2284287); conditions: primary human foreskin fibroblasts
Method in brief: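 Primary human foreskin fibroblasts (hDFCGF system) dosed with chemical; ICAM-1 quantified by ELISA at 24 h relative to DMSO. Parallel SRB total-protein staining to assess overt cytotoxicity.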

[2] = read-out: TIMP metallopeptidase inhibitor 2 (TIMP2), TIMP2 (gene 7077); assay: BSK_hDFCGF_TIMP2: BioMAP Diversity Plus: hDFCGF Assay for TIMP metallopeptidase inhibitor 2 (TIMP2) Biomarker Activity (AID 2284289); conditions: primary human foreskin fibroblasts
Method in brief: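 Primary human foreskin fibroblasts in the hDFCGF system, dosed for 24 h; TIMP-2 level measured by ELISA, fitted in the positive direction against DMSO; cytotoxicity checked in parallel by sulforhodamine B total protein staining.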

[3] = read-out: Thrombomodulin, THBD (gene 7056); assay: BSK_LPS_Thrombomodulin: BioMAP Diversity Plus: LPS Assay for Thrombomodulin Biomarker Activity (AID 2284296); conditions: primary human HUVEC with PBMC
Method in brief: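 Human umbilical vein endothelial cells co-cultured with PBMC and stimulated with LPS; cell-surface thrombomodulin measured by ELISA 24 hours after compound. Gain or loss versus DMSO; cytotoxicity checked by SRB staining in parallel cultures.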

CD40, CD40 (gene 958) = assay: BSK_IMphg_CD40: BioMAP Diversity Plus: IMphg Assay for CD40 Biomarker Activity (AID 2284288); conditions: primary human endothelial cells with macrophages
Protocol: (§1) BSK_IMphg is a cell-based, multiplexed-readout assay that uses venular endothelial cells and macrophages, a human vascular primary cell, with measurements taken at 24 hours after chemical dosing in a microplate: 96-well plate.BSK_IMphg_CD40 is an assay component measured in the BSK_IMphg assay. It measures CD40 antibody related to regulation of gene expression using ELISA technology.Data from the assay component BSK_IMphg_CD40 was analyzed at the endpoint, BSK_IMphg_CD40, in the positive analysis fitting direction relative to DMSO as the negative control and baseline of activity. Using a type of binding reporter, gain or loss-of-signal activity can be used to understand protein changes. […]
(§2) The levels of cell surface (or secreted, indicated by the prefix "s") biomarker endpoints were measured by ELISA. Overt cytotoxicity to cells in confluent adherent cultures (all systems other than the BT system) was assessed by measuring total protein levels using sulforhodamine B (SRB) staining in parallel cultures at the time of biomarker measurements, indicated as SRB endpoints. For proliferation assays for adherent cell types, individual cell types are cultured at sub-confluence and relative cell numbers quantified by SRB staining at time points optimized for each system (48 h: 3C and CASM3C systems; 72 h: BT and HDF3CGF systems; 96 h: SAg system). […] Plates were read after 6 h.

[4] = read-out: Interleukin-1 alpha (IL1a), IL1A (gene 3552); assay: BSK_IMphg_IL1a: BioMAP Diversity Plus: IMphg Assay for Interleukin-1 alpha (IL1a) Biomarker Activity (AID 2284290); conditions: primary human endothelial cells with macrophages
Method in brief: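 Human venular endothelial cells co-cultured with macrophages, IMphg system. IL-1α is measured by ELISA 24 h after dosing and fitted in the positive direction against DMSO. Cytotoxicity is assessed by SRB staining of parallel cultures.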

[5] = read-out: E-selectin (Homo sapiens) (UniProt P16581); assay: BSK_IMphg_ESelectin: BioMAP Diversity Plus: IMphg Assay for Eselectin Biomarker Activity (AID 2284291); conditions: primary human endothelial cells with macrophages
Method in brief: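 Human venular endothelial cell–macrophage co-culture, E-selectin measured by ELISA 24 h after chemical dosing. Signal fitted in the positive direction against DMSO as negative control and baseline.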

[6] = BSK_IMphg_SRB: Viability Assessment in the BioMAP Diversity Plus: IMphg Assay (AID 2284292); conditions: primary human endothelial cells with macrophages;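 also: measured one day after compound addition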
Method in brief: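 Human venular endothelial cells with macrophages, 24 h after chemical dosing; total protein by 0.1% SRB staining after 10% TCA fixation, read at 560 nm. Positive-direction fitting versus DMSO baseline.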

[7] = read-out: Macrophage colony-stimulating factor (MCSF), CSF1 (gene 1435); assay: BSK_IMphg_MCSF: BioMAP Diversity Plus: IMphg Assay for Macrophage colony-stimulating factor (MCSF) Biomarker Activity (AID 2284293); conditions: primary human endothelial cells with macrophages
Protocol: as §1, with “plate.BSK_IMphg_MCSF” for “plate.BSK_IMphg_CD40”, “M-CSF” for “CD40”, “BSK_IMphg_MCSF” for “BSK_IMphg_CD40”, “BSK_IMphg_MCSF,” for “BSK_IMphg_CD40,”
as §2

[8] = read-out: Interleukin-10 (IL10), IL10 (gene 3586); assay: BSK_IMphg_IL10: BioMAP Diversity Plus: IMphg Assay for Interleukin-10 (IL10) Biomarker Activity (AID 2284294); conditions: primary human endothelial cells with macrophages
Method in brief: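 Human venular endothelial cells cocultured with macrophages, dosed 24 h; IL-10 measured by ELISA, activity relative to DMSO. Cytotoxicity assessed in parallel cultures by sulforhodamine B total-protein staining.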

[9] = BSK_IMphg_SRB.Mphg: Macrophage Viability Assessment in the BioMAP Diversity Plus: IMphg Assay (AID 2284295); conditions: primary human endothelial cells with macrophages
Method in brief: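 Venular endothelial cells co-cultured with macrophages, read 24 h after dosing. Total protein measured by 0.1% SRB staining after 10% TCA fixation, absorbance at 560 nm. Fitted in positive direction against DMSO baseline.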

Chain of E-selectin (Homo sapiens) (P16581 whole entry, looked up): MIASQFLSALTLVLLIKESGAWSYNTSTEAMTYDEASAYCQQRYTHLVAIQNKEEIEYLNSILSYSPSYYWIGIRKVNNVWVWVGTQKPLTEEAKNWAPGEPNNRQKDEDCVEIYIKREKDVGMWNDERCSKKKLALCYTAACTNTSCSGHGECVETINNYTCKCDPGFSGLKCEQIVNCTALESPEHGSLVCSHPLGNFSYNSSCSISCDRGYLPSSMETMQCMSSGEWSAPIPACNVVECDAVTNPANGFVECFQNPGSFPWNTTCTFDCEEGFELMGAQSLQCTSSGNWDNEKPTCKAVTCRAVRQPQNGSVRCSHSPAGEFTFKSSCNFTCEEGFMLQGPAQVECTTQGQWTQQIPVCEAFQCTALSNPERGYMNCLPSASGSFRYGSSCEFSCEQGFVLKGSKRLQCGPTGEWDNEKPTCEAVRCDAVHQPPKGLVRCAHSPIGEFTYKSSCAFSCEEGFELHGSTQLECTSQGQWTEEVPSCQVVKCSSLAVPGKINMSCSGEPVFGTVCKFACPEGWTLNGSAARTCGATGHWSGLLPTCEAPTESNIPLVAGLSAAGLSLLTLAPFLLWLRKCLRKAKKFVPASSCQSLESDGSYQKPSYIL

In the case of `c1ccc(Nc2cccc3ccccc23)cc1`, the AC50 [1] is reported as 33.6 µM (active) and 34.1 µM (active), the AC50 [2] is reported as 33 µM (active) and 31.1 µM (active) and the AC50 [3] is reported as 33.7 µM (active) and 31.2 µM (active).
For `Oc1ccccc1Cc1ccccc1O`, the outcome [1] was “inactive”, the outcome [2] was “inactive” and the outcome [3] was “inactive”.
For `CC(CCC(=O)O)(c1ccc(O)cc1)c1ccc(O)cc1`, the outcome [1] was “inactive”, the outcome [2] was “inactive” and the outcome [3] was “inactive”.
For `O=C(O)C(F)(F)C(F)(F)C(F)(F)C(F)(F)C(=O)O`, the outcome [1] was “inactive”, the outcome (CD40, CD40 (gene 958)) was “inactive” and the outcome [2] was “inactive”. For the same molecule, the outcome [4] was “inactive”, the outcome [5] was “inactive” and the outcome [6] was “inactive”. The outcome [7] was “inactive”, the outcome [8] was “inactive” and the outcome [9] was “inactive”. The outcome [3] was “inactive”.
For `CC(C)C(=O)OCCc1ccccc1`, the outcome [1] was “inactive”, the outcome [2] was “inactive” and the outcome [3] was “inactive”.
With `CCCC(C)C(=O)OCC` (centres undefined) the outcome [1] was “inactive”, the outcome [2] was “inactive” and the outcome [3] was “inactive”.
With `CCCCCCCCCCCC(=O)N(C)CC(=O)O` the outcome [1] was “inactive”, the outcome [2] was “inactive” and the outcome [3] was “inactive”.
In the case of `Nc1nc(N)nc(-c2ccccc2)n1`, the outcome [1] is reported as “inactive”, the outcome [2] is reported as “inactive” and the outcome [3] is reported as “inactive”.
With `C[N+](C)(C)CCCNS(=O)(=O)C(F)(F)C(F)(F)C(F)(F)C(F)(F)C(F)(F)C(F)(F)C(F)(F)C(F)(F)F` the outcome [1] was “inactive”, the AC50 (CD40, CD40 (gene 958)) was 21.8 µM (active) and 23.9 µM (active) and the AC50 [2] was 8.16 µM (active). The outcome [2] was “inactive”, the outcome [4] was “inactive” and the AC50 [5] was 30 µM (active). For the same molecule, the outcome [5] was “inactive”, the AC50 [6] was 34.3 µM (active) and 42.3 µM (active) and the outcome [7] was “inactive”. The AC50 [8] was 41 µM (active) and 36.9 µM (active), the AC50 [9] was 46.2 µM (active) and 30 µM (active) and the AC50 [3] was 21.4 µM (active). The outcome [3] was “inactive”.
